Screens from PubChem BioAssay.
aSyn 5UTR act – Activators via SNCA 5'UTR binding, MLPCN; hit rate 7.1% among 300,000; activity score, % (tested at 7.5 µM), hits read low; alpha-synuclein 5'UTR reporter, activators screen; in the data active means activity score below about -60%
* hit, by the source's call. The list is a sample of the results.

SMILES | aSyn 5UTR act
Cc1ccc2nc(-c3ccc(NC(=O)CN4CCN(C(=O)c5ccco5)CC4)cc3)sc2c1 | -177*
CCOc1ccccc1/C=C/C(=O)c1ccc(Cl)cc1 | -80*
O=[N+]([O-])c1cccc(-c2csc(N/N=C/c3cccc(O)c3)n2)c1 | -216*
Cc1cc(/C=C2\SC(=S)N(Cc3ccco3)C2=O)c(C)n1-c1cccnc1 | -181*
Cc1ccc(Cl)c(OCC(=O)Nc2ccc3c(c2)OCCO3)c1 | -146*
O=C(Nc1ccc(Br)c(Cl)c1)c1ccco1 | -162*
C/C(=N\N=C\c1ccccc1F)c1nnn(-c2nonc2N)c1C | -79*
COc1cc(NS(=O)(=O)c2ccc(C)cc2)c2ncccc2c1 | 69
C=CCn1c(SCC(=O)c2[nH]c(C)c(C(=O)OCC)c2C)nc2scc(-c3ccccc3)c2c1=O | 57
CCN(CC)S(=O)(=O)c1cc(C(=O)Nc2ccc(Cl)cn2)ccc1C | -118*
CSc1cccc(NC(=O)c2cccc3cccnc23)c1 | -134*
COc1ccc2sc(NC(C)=O)nc2c1 | -119*
O=Cc1cc2ccccc2nc1SCc1ccc(Cl)cc1 | 95
c1ccc2nc(-c3ccc4c(c3)OCO4)ccc2c1 | -81*
Cc1cc(C)c2sc(NC(=O)C3CC3)nc2c1 | -89*
c1ccc(CSc2nnc(Cc3ccccc3)o2)cc1 | -71*
O=C(Nc1cc(Cl)ccc1Cl)c1noc2c1CCCC2 | -67*
COc1cccc(Nc2nc(-c3ccc(O)cc3)cs2)c1 | -191*
N/C(=N\OC(=O)CCc1ccccc1)c1ccccc1Cl | -70*
COc1ccccc1N1CCN(Cc2ccc(O)c3ncccc23)CC1 | 77
NC(=O)c1oc2ccccc2c1NC(=O)c1ccc([N+](=O)[O-])o1 | 100
Cc1cc(N/N=C2/CCCc3ccccc32)nc2ccccc12 | -172*
Clc1ccccc1N=C1NN=C(c2cccs2)CS1 | -160*
CCC(=O)NC(c1ccc(C)cc1)c1ccc2cccnc2c1O (stereo not drawn) | 81
O=C(CCl)N(c1ccccc1)C1CCS(=O)(=O)C1 (stereo not drawn) | -109*
SMILES | aSyn 5UTR act
Cc1cccc(NC(=S)NC(=O)c2oc3ccccc3c2C)n1 | -144*
c1ccc(-c2noc(-c3ccc4ccccc4c3)n2)nc1 | 113
CCOC(=O)C1=C(COC(=O)c2cccc(N(C)C)c2)NC(=O)NC1C (stereo not drawn) | -136*
Nc1nc(-c2nc3ccccc3[nH]2)cs1 | -86*
Cc1ccc(CSc2ccc(-c3ccco3)nn2)cc1 | -142*
CC(=O)Cn1ncc(N2CCCCC2)c(Cl)c1=O | -80*
O=C(NCCc1c[nH]c2ccccc12)c1cc(Cl)c2c(c1)OCO2 | -110*
Nc1nc(-c2cccnc2)nc2sc3c(c12)CCCC3 | -122*
COC(=O)C1CCN(C(=O)/C=C/c2ccc3c(c2)OCO3)CC1 | -66*
O=C(CSc1nnc(-c2ccccn2)o1)Nc1ccccc1C(F)(F)F | -104*
Cc1ccc2cc(C#N)c(SCC(=O)N3CCCC3)nc2c1 | -81*
CCOC(=O)c1sc(NC(=O)c2ccc(CC)s2)nc1C | -133*
O=[N+]([O-])c1nn(-c2ccc3c(c2)OCCO3)n(O)c1=NC1CCCC1 | -108*
COc1ccc(OCCCn2cc(/C=C3/C(=N)N4C=C(C)SC4=NC3=O)c3ccccc32)cc1 | -70*
COc1ccccc1NC(=O)C(=O)N/N=C/c1ccc([N+](=O)[O-])s1 | -138*
COc1cccc(C=Nc2ccccc2C(=O)Nc2ccccc2)c1O | -71*
CCOC(=O)C1(Cc2cccc(OC)c2)CCCN(C(=O)CNC(C)=O)C1 (stereo not drawn) | -115*
C/C(=N\NC(=O)c1nnn(-c2nonc2N)c1C)c1ccc(OCc2ccccc2)cc1 | -67*
CC1=CC(C)(C)N(C(=O)CNC2CCCC2)c2cc(C)ccc21 | -107*
NCCCn1c(C(=O)c2cc(Cl)c(N)c(Cl)c2)c2ccc([N+](=O)[O-])cc2[n+]1[O-] | 100
NC(=O)c1c(NC(=O)c2cccnc2)sc2c1CCCC2 | -221*
O=C(CSc1nnc(-c2ccccn2)o1)Nc1ccc(F)cc1 | -94*
Cc1cccc(NC(=S)Nc2ccccn2)c1 | -71*
COc1ccc(CCn2c(=N)c(C(=O)NCc3ccco3)cc3c(=O)n4ccccc4nc32)cc1 | -73*
CCC(C)c1ccc(Nc2ncccc2C#N)cc1 (stereo not drawn) | -176*
SMILES | aSyn 5UTR act
O=c1c2ccccc2ncn1CCCOc1ccccc1[N+](=O)[O-] | -150*
Cc1cccc(NC(=O)c2ccc(N(C)C3CCCCC3)c([N+](=O)[O-])c2)n1 | -64*
O=C(NC1CC1)C1CCN(c2nc3ccccc3s2)CC1 | -86*
COc1cccc(OCCNc2cc(N3CCOCC3)ccc2[N+](=O)[O-])c1 | -78*
O=C(/C=C/c1ccccc1)NC(=S)NNC(=O)c1cnccn1 | 87
Nc1n[nH]c(N)c1N=Nc1cccc(C(F)(F)F)c1 | -65*
Cc1nc(NC(=O)c2ccccc2)sc1-c1csc(Nc2ccc(F)cc2)n1 | -94*
O=[N+]([O-])c1cc(CN2CCN(c3cccc(C(F)(F)F)c3)CC2)c2cccnc2c1O | 71
